The values that follow come from PubChem BioAssay (Tox21).

A short description of experiment [1]: qHTS assay to identify aromatase inhibitors - cell viability counter screen (AID 743084).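 Also: cells stimulated with testosterone during compound exposure; nearly all actives have a fitted effect of over 55% in size.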 For orientation: In qHTS, concentration-response curves come from the screen itself.
Experiment [2] is described as follows: qHTS assay to identify small molecule that activate the aryl hydrocarbon receptor (AhR) signaling pathway - cell viability counter screen (AID 743086). Also: nearly all actives have a fitted effect of over 45% in size. Also: potency is read from the fitted curve at half-maximal effect. In short, it runs like this: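 HepG2-AhR-luc (HG2L7.5c1) cells, 4000/well, were preincubated 5 h at 37C, exposed to compound in qHTS format for 24 hr at 37C, then given CellTiter-Fluor for 30 min; viability was read as fluorescence in the reporter wells.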

The target of experiment [3] is Peroxisome proliferator-activated receptor gamma (Homo sapiens) (UniProt P37231). Kind of experiment: qHTS assay to identify small molecule agonists of the peroxisome proliferator-activated receptor gamma (PPARg) signaling pathway (AID 743094; active = well fitted activation curve with a large enough effect in the signal ratio in the repeat runs, not every such curve was filed as active; the % refers to the signal ratio). The gist of the method: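 Fluorescence-based beta-lactamase readout in HEK293H PPARg UAS-bla cells after 17 h compound exposure (37C) and 1 h B/G FRET substrate incubation at room temperature.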

Experiment [4] is described as follows: qHTS assay to identify small molecule antagonists of the peroxisome proliferator-activated receptor gamma (PPARg) signaling pathway - cell viability counter screen (AID 743194). Also: nearly all actives have a fitted effect of over 55% in size. Also: potency is read from the fitted curve at half-maximal effect. In short, it runs like this: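 PPARg-UAS-bla HEK293H cells were plated, rested 5 h at 37 C, then treated with compounds plus rosiglitazone (50 nM final) for 17 h at 37 C; viability was then read by CellTiter-Glo luminescence after 30 min at room temperature.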

A short description of experiment [5]: qHTS assay for small molecule activators of the heat shock response signaling pathway - cell viability counter screen (AID 743209). Also: nearly all actives have a fitted effect of over 50% in size. In short, it runs like this: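 To flag cytotoxic compounds, HSE-bla HeLa cells plated at 1500 cells/well were dosed for 5 h at 37 C, followed by the reporter FRET read and then CellTiter-Glo, with luminescence recorded 30 min after reagent addition.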

The nature of experiment [6]: qHTS assay for small molecule activators of the heat shock response signaling pathway (AID 743210; active = well fitted activation curve with a large enough effect in the signal ratio in the repeat runs, with a control signal flat, not every such curve was filed as active; the % refers to the signal ratio; also: series mostly up to about 63 µM). In short, it runs like this:
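Heat shock element–beta-lactamase HeLa reporter cells; qHTS with compounds for 5 h at 37 C; detection by FRET substrate fluorescence after 2.5 h at RT.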

The nature of experiment [7]: qHTS assay to identify small molecule agonists of the peroxisome proliferator-activated receptor delta (PPARd) signaling pathway - cell viability counter screen (AID 743211). Also: nearly all actives have a fitted effect of over 55% in size. Also: potency is read from the fitted curve at half-maximal effect. In short, it runs like this:
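Luminescent ATP viability assay (CellTiter-Glo, 30 min RT) in UAS-bla HEK293H cells carrying the PPAR delta reporter construct, 3000 cells/well, after a 17 h compound treatment at 37 C.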

Experiment [8] concerns the target Peroxisome proliferator-activated receptor delta (Homo sapiens) (UniProt Q03181). Kind of experiment: qHTS assay to identify small molecule agonists of the peroxisome proliferator-activated receptor delta (PPARd) signaling pathway (AID 743212; calls by dose curve). In short, it runs like this: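 Beta-lactamase reporter read by fluorescence (LiveBLAzer B/G FRET, 2 h, room temperature). Test agents, in DMSO, incubated at 37 C with PPARd-bla HEK293H cells.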

Experiment [9] is described as follows: qHTS assay to identify small molecule antagonists of the peroxisome proliferator-activated receptor delta (PPARd) signaling pathway - cell viability counter screen (AID 743213). Also: nearly all actives have a fitted effect of over 50% in size. In short, it runs like this:
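CellTiter-Glo was added to PPARd-bla HEK293H wells following 17 h compound treatment in the presence of 300 nM L165041. Luminescence was recorded after 30 min at room temperature.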

In experiment [10] the target is Peroxisome proliferator-activated receptor delta (Homo sapiens) (UniProt Q03181). In words: qHTS assay to identify small molecule antagonists of the peroxisome proliferator-activated receptor delta (PPARd) signaling pathway (AID 743215; active = well fitted inhibition curve with a large enough effect in the signal ratio in the repeat runs, not every such curve was filed as active; the % refers to the signal ratio;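 also: cells stimulated with agonist L165041 at 300 nM final during compound exposure; series mostly up to about 62 µM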). The gist of the method: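 Screen format: qHTS, antagonist mode. HEK293H PPARd-bla cells received compound and 300 nM L165041 (final), 17 h, 37 C. Beta-lactamase detected via FRET substrate fluorescence, 2 h, room temperature.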

A short description of experiment [11]: qHTS assay to identify small molecule agonists of the farnesoid-X-receptor (FXR) signaling pathway - cell viability counter screen (AID 743218). Also: nearly all actives have a fitted effect of over 45% in size. In short, it runs like this:
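Same-well cytotoxicity check on FXR-UAS-bla HEK 293T cells: 5 h attachment, 16 h compound at 37 C, CellTiter-Glo luminescence read at room temperature after 30 min.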

Experiment [12] addresses Bile acid receptor (Homo sapiens) (UniProt Q96RI1). Kind of experiment: qHTS assay to identify small molecule agonists of the farnesoid-X-receptor (FXR) signaling pathway (AID 743220; active = well fitted activation curve with a large enough effect in the signal ratio in the repeat runs, not every such curve was filed as active; the % refers to the signal ratio). In short, it runs like this:
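FXR-UAS-bla HEK 293T cells carrying a UAS-driven beta-lactamase reporter were plated for 5 h at 37C/5% CO2, then exposed to DMSO-dissolved Tox21 10K compounds for 16 h at 37C. A LiveBLAzer B/G FRET substrate was loaded for 2 h at room temperature before fluorescence reading.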

The nature of experiment [13]: qHTS assay to identify small molecule antagonists of the farnesoid-X-receptor (FXR) signaling pathway - cell viability counter screen (AID 743221; active = well fitted cell-killing curve with a large enough effect in the repeat runs, not every such curve was filed as active; also: nearly all actives have a fitted effect of over 50% in size). In short, it runs like this: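 In GeneBLAzer FXR-UAS-bla HEK 293T cells stimulated with 50 uM chenodeoxycholic acid (final), compounds acted for 16 h at 37 C. Viability was assessed afterwards by CellTiter-Glo luminescence.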

In experiment [14] the target is Peroxisome proliferator-activated receptor gamma (Homo sapiens) (UniProt P37231). In words: qHTS assay to identify small molecule antagonists of the peroxisome proliferator-activated receptor gamma (PPARg) signaling pathway (AID 743191; calls by dose curve; also: nearly all actives have a fitted effect of over 30% in size; also: potency is read from the fitted curve at half-maximal effect). The gist of the method:
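GeneBLAzer PPARg UAS-bla HEK293H cells carrying a UAS-driven beta-lactamase reporter were plated at 3000 cells/well, preincubated 5 h at 37C, then given compound for 17 h at 37C; LiveBLAzer B/G FRET substrate was read after 1 h at room temperature.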

Experiment [15] is described as follows: qHTS assay for small molecule agonists of the antioxidant response element (ARE) signaling pathway (AID 743202; active = well fitted activation curve with a large enough effect in the signal ratio in the repeat runs, not every such curve was filed as active; the % refers to the signal ratio; also: potency is read from the fitted curve at half-maximal effect). In short, it runs like this:
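Following a 16 h, 37 C exposure of reporter HepG2 cells (ARE-driven beta-lactamase, 2,000 cells/well) to compounds, FRET substrate was applied for 2 h at room temperature and fluorescence intensity recorded.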

Experiment [16] is described as follows: qHTS assay for small molecule agonists of the antioxidant response element (ARE) signaling pathway - cell viability counter screen (AID 743203; calls by dose curve; also: nearly all actives have a fitted effect of over 55% in size). The gist of the method:
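Parallel cytotoxicity read-out for the ARE-bla screen: HepG2 reporter cells, 16 hrs with compounds, then CellTiter-Glo luminescence.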

The target in experiment [17] is Vitamin D3 receptor (Homo sapiens) (UniProt P11473). In words: qHTS assay to identify small molecule agonists of the vitamin D receptor (VDR) signaling pathway (AID 743222; calls by dose curve; also: potency is read from the fitted curve at half-maximal effect). In short, it runs like this: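 Using LiveBLAzer B/G FRET detection, agonism was scored in VDR-bla cells exposed overnight (16 h, 37C) to DMSO-dissolved compounds; substrate incubation was 2 h at room temperature.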

For experiment [18] the target is unchanged. Kind of experiment: qHTS assay to identify small molecule antagonists of the vitamin D receptor (VDR) signaling pathway (AID 743223; active = well fitted inhibition curve with a large enough effect in the signal ratio in the repeat runs, not every such curve was filed as active; the % refers to the signal ratio; also: potency is read from the fitted curve at half-maximal effect). The gist of the method: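 Agonist 1alpha,25-dihydroxyvitamin D3 (3 nM in well) was added with each compound to VDR-bla cells preincubated 4 h. Cells stood 16 h at 37C, then FRET substrate 2 h at room temperature; fluorescence intensity recorded.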

For experiment [19], the target named is Aryl hydrocarbon receptor (Homo sapiens) (UniProt P35869). In words: qHTS assay to identify small molecule that activate the aryl hydrocarbon receptor (AhR) signaling pathway (AID 743085).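 Also: HG2L7.5c1 human HepG2 liver cells with stably integrated DRE-driven firefly reporter; series mostly up to about 70 µM; nearly all actives have a fitted effect of over 15% in size.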 The gist of the method: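 24 h compound exposure, 37C, HepG2-derived HG2L7.5c1 cells with DRE-responsive luciferase. Readouts: fluorescence viability, then luminescence at room temperature after 30 min.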

Several values for one entry are separate records, joined by “and”; a condition that tells them apart may be missing. Equal entries are not always repeated. Results filed as inconclusive are left out. More than one record can exist for a structure, and the calls need not agree. Activity calls are given as the source filed them. Unless noted, calls follow the shape of the dose curve; as a rule, active = well fitted curve in the direction sought with a large enough effect in the repeat runs; inconclusive = weak or mixed curves; inactive = no such curve, though single readings can be large; an effect the other way counts as inactive or inconclusive.

Vitamin D3 receptor (Homo sapiens), sequence (P11473 whole entry, looked up): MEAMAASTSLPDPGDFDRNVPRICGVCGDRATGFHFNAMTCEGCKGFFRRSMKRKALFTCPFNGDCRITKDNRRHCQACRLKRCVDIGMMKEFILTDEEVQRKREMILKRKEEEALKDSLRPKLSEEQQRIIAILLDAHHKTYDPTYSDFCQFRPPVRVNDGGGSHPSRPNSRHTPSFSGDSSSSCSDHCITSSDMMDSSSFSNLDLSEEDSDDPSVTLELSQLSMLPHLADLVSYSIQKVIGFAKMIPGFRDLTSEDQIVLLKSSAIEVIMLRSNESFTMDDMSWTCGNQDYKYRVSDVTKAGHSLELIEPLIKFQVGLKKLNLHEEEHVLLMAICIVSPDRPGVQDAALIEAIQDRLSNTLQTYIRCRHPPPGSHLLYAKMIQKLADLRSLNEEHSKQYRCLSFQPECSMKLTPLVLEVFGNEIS
Peroxisome proliferator-activated receptor delta (Homo sapiens), sequence (Q03181 whole entry, looked up): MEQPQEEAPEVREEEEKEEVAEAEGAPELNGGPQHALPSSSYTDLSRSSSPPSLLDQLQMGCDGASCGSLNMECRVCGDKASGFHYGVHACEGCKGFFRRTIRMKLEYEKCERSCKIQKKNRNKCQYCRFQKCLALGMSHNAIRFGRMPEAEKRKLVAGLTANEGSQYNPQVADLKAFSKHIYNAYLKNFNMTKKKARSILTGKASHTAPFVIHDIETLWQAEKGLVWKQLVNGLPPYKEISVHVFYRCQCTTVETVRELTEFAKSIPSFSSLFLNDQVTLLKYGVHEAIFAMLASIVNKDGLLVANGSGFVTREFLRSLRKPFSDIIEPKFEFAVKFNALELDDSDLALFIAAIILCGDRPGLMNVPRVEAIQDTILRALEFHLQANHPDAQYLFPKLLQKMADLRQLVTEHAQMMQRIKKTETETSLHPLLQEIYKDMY
Bile acid receptor (Homo sapiens), sequence (Q96RI1 whole entry, looked up): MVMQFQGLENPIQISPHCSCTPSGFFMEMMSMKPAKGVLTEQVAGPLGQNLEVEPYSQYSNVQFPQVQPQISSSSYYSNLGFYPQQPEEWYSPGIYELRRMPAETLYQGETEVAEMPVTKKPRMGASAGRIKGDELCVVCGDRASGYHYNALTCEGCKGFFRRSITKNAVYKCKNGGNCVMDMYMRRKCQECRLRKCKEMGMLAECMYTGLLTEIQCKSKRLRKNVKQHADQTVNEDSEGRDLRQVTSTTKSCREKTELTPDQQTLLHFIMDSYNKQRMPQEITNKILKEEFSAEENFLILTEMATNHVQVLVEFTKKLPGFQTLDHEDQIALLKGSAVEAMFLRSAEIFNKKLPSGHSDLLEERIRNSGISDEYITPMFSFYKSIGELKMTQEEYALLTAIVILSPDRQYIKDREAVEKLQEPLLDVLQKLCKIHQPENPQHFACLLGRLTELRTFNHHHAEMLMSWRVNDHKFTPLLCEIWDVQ
Peroxisome proliferator-activated receptor gamma (Homo sapiens), sequence (P37231 whole entry, looked up): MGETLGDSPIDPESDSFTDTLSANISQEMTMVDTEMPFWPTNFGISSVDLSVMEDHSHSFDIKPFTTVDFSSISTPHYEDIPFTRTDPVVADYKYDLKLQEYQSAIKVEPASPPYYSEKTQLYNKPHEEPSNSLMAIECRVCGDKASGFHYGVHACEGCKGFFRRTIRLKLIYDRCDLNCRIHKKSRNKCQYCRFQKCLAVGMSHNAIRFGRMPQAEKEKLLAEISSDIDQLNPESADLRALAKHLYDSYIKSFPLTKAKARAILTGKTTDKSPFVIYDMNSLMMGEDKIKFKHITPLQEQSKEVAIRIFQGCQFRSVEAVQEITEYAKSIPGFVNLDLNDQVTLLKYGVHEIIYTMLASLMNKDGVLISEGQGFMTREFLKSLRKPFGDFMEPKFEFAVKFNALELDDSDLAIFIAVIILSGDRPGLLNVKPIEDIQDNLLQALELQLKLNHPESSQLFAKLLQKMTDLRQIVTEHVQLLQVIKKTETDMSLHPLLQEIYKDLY
Aryl hydrocarbon receptor (Homo sapiens), sequence (P35869 whole entry, looked up): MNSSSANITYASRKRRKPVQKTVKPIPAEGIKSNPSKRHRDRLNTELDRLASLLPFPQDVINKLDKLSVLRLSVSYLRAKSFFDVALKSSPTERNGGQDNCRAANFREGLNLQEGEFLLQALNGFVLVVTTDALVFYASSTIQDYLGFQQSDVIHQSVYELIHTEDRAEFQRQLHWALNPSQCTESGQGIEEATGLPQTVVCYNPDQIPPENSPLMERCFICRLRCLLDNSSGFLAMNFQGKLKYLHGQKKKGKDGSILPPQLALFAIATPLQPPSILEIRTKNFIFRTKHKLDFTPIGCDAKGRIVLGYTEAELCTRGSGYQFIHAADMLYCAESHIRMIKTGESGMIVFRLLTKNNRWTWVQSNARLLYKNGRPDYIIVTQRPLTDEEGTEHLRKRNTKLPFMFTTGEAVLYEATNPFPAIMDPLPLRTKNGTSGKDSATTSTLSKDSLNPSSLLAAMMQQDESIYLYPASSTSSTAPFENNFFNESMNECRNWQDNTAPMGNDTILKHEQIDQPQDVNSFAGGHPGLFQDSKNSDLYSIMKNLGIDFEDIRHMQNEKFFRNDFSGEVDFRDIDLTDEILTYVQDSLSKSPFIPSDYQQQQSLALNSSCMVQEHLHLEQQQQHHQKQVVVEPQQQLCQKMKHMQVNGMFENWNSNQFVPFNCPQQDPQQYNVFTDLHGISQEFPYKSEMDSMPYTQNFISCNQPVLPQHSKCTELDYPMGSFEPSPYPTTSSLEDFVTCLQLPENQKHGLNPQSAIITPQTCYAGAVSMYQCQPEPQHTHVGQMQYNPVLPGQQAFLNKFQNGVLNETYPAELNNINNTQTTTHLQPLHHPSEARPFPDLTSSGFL

Take `O=c1c(-c2ccc(O)cc2)coc2cc(O)ccc12`: the Potency result in experiment [1], in experiment [2], in experiment [4], in [5], in experiment [7] and in experiment [9] was “inactive” in each case. For the same molecule, the Potency entry in [11] and in experiment [13] was “inactive” in each case. The molecule was classed as inactive in experiment [3], in [6], in experiment [8], in experiment [10] and in experiment [12].

As to `CCCCCCCCCC(=O)O`, the Potency entry in experiment [1], in [2], in [4], in [15], in experiment [16] and in experiment [5] was “inactive” throughout. In addition, the Potency entry in [7], in experiment [9], in experiment [11], in [13], in [17] and in experiment [18] was “inactive” in each case. For the same molecule, in [14], the Potency was 30.9 µM (active). For the same molecule, the call in experiment [6] and in experiment [10] was inactive.

As to `CN(C)c1ccc(C(=N)c2ccc(N(C)C)cc2)cc1`, the Potency in experiment [2] is 23.4 µM (active); in experiment [4], 23.6 µM (active); in [18], 5.93 µM (active). For the same molecule, the molecule was classed as inactive in experiment [3], in experiment [6] and in [8]. For the same molecule, the Potency entry in [16], in [5], in [9], in experiment [11], in experiment [13] and in experiment [17] was “inactive” in each case.

`O=C1N=C(O)CN1/N=C/c1ccc(-c2ccc([N+](=O)[O-])cc2)o1`: the Potency result in experiment [1], in experiment [4], in [15], in experiment [16], in experiment [5] and in experiment [7] was “inactive” each time. In addition, the Potency entry in [9], in experiment [13], in experiment [17] and in [18] was “inactive” each time. In [2], the Potency entry was “inactive and 48.6 µM (active)”. The molecule was called inactive in experiment [6].

`C=C1CC[C@H](O)CC1=C/C=C1\CCC[C@]2(C)[C@@H]([C@H](C)/C=C/[C@H](C)C(C)C)CC[C@@H]12`: the Potency entry in [1], in [19], in experiment [2], in experiment [16], in experiment [5] and in experiment [9] was “inactive” throughout. In addition, in [13], the Potency entry is “inactive”. The Potency was 13.6 µM (active) and 24.3 µM (active) in experiment [15]; 54.5 µM (active) and 6.16 µM (active) in experiment [7]; 3.86 µM (active) in [17]. Besides, the molecule was classed as inactive in experiment [10] and in experiment [12].

On to `CCCCC(CC)C(=O)OCCOCCOCCOC(=O)C(CC)CCCC` (stereo not drawn), for which the Potency result in [1], in [2], in [14], in experiment [4], in [15] and in experiment [16] was “inactive” throughout. Besides, the Potency entry in experiment [5], in experiment [7], in experiment [9], in [11], in [13] and in experiment [17] was “inactive” throughout. The Potency entry in [18] was “inactive”. In addition, the outcome in experiment [3], in [6], in experiment [8] and in [10] was inactive.

With `C[C@@H](O)[C@H]1C(=O)N2C(C(=O)O)=C(S[C@@H]3CN[C@H](C(=O)N(C)C)C3)[C@H](C)[C@H]12`, the Potency result in experiment [1], in experiment [2], in [14], in [4], in [15] and in experiment [16] was “inactive” throughout. The Potency entry in experiment [5], in experiment [7], in experiment [9], in [11], in experiment [13] and in experiment [17] was “inactive” each time. In experiment [18], the Potency entry was “inactive”. Besides, the molecule was classed as inactive in experiment [3] and in experiment [6].

As for `CC(C)(C)C(=O)C1C(=O)c2ccccc2C1=O`, the Potency result in experiment [16], in experiment [5], in [7], in experiment [9], in experiment [11] and in experiment [13] was “inactive” each time. Moreover, the Potency result in experiment [17] and in experiment [18] was “inactive” throughout. The outcome in experiment [6], in [8], in experiment [10] and in experiment [12] was inactive.
